This is an account of results in PubChem BioAssay AID493204 (National Center for Advancing Translational Sciences (NCATS), 2011).

SMILES strings stand for the structures. The list shows a part of the results. Inconclusive results are not listed. Active and inactive are the calls of the source. Calls come from the whole dose curve; as a rule, active = well fitted inhibition curve with a large enough effect; inconclusive = small, poorly fitted or top-dose-only effect; inactive = flat fitted curve, though single readings scatter.

Chain of Dual specificity protein kinase CLK4 (Homo sapiens) (Q9HAZ1 whole entry, looked up): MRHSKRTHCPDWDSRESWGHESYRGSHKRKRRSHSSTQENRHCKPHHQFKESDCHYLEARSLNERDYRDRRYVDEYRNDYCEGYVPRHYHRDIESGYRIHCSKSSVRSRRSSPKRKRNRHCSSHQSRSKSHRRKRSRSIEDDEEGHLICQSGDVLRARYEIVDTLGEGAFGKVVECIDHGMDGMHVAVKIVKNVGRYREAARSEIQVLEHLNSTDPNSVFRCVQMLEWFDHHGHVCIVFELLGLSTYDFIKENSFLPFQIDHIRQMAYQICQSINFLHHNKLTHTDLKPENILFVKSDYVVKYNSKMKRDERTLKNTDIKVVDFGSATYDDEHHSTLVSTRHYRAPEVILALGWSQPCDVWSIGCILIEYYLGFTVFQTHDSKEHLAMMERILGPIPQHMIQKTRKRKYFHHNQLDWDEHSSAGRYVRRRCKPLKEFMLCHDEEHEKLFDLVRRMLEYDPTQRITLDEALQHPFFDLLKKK

The target of the assay is Dual specificity protein kinase CLK4 (Homo sapiens) (UniProt Q9HAZ1). Put plainly: Confirmation Assay for Inhibitors of CDC-like Kinase 4 (Kinase-Glo Assay): SAR round 2. The settings on record: recombinant Clk4, Kinase-Glo ATP luminescence, 4.5 h. On the procedure:
NIH Molecular Libraries Probe Production Centers Network [MLPCN] NIH Chemical Genomics Center [NCGC] MLPCN Grant: 1R03MH084827-01 Assay Submitter (PI): Tom Misteli NCGC Assay Overview: Clk4 (Invitrogen, cat# PV3839) was assayed using ATP and the RS repeat peptide (AnaSpec cat # 61722) as substrates. Following the Clk4 reaction, the remaining ATP levels were detected using Promega Kinase-Glo technology wherein the remaining ATP from the kinase reaction is detected using Ultra-Glo luciferase and D-luciferin which generates a bioluminescence signal from the ATP. The positive control for the assay was TG003 (Sigma-Aldrich, cat# 300801-52-9) which has been described as an inhibitor of Clk 4[1].
NCGC Assay Protocol Summary: Two uL/well of substrate-buffer solution (100 uM RS peptide, 1 uM ATP, 25 mM Tris pH7.5, 10 mM MgCl2, 0.5 mM EGTA, 2.5 mM DTT, 0.01% Triton X-100 final concentration) was dispensed into 1536-well, assay plates (Greiner, solid white medium-binding plates) with Aurora Discovery BioRAPTR Flying Reagent Dispenser (FRD; Beckton-Dickenson). Using a Kalypsys pin tool equipped with a 1536-pin tool, 23 nL of compound solution was transferred to the assay plate. […] Luminescence was detected with the ViewLux plate reader (Perkin Elmer, Waltham, MA) after 5 min incubation using a 5 second exposure time and 2x binning.
For `c1nc(N2CCOCC2)c2cc(-c3ccc4c(c3)OCO4)ccc2n1`, the Potency is 0.104 µM (active).
